In the library only some 9.4% were active in any assay of this set; here they are far more common.
Rab9 prom act: activates the Rab9 promoter; Huh7 Rab9 promoter-luciferase reporter, luminescence, 24 h; Potency, µM (series often up to 9.22 µM), inactives show top-dose activation, negative = inhibition, hits mostly activators; actives 2.8% (n = 320,000); note: % of control where 0% means no effect; nearly all actives have a fitted effect of over 60% in size
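Quantitative HTS format; Huh7 Rab9-luciferase reporter cells (1500/well) receive compound 2 h post-plating, incubate 24 h at 37 °C, then get luciferase reagent for 10 min before luminescence reading.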
NPC1 promoter act: activators of NPC1 promoter; Huh7 NPC1 promoter luciferase reporter, 24 h; Potency, µM (top dose mostly 9.22 µM), for the others: top-dose activation, most hits filed as activators; actives 2.4% (n = 320,000); AID 485313; note: % of control where 0% means no effect; nearly all actives have a fitted effect of over 60% in size
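In 1536-well qHTS, Huh7 cells harboring an NPC1 promoter–luciferase construct received compound for 24 h; activation was quantified by luminescence following luciferase reagent addition.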
ELG1 genotox: inducers of genotoxicity in HEK293T ELG1-luciferase cells | HEK293T ELG1-luciferase reporter, luminescence, 16 h | Potency, µM (titrated, usually from 46 µM), for inactives: top-dose activity change, positive = activation, usual class: activators | actives 1.3% (n = 330,000) | AID 504466; note: % of control where 0% means no effect; nearly all actives have a fitted effect of over 60% in size
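HEK293T cells expressing luciferase-tagged ELG1 were exposed to compound or DMSO vehicle for 16 hr at 37 °C and 5% CO2. Luciferase activity was then measured with ONE-Glo after 30 min at room temperature.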
FLuc counter: firefly luciferase modulation, counter-screen for miR-21 project; P08659; purified FLuc, Km substrates, luminescence inhibition; AID 588342; Potency, µM (top dose mostly 57.5 µM), without a hit: at the top dose activity change, negative = inhibition, usual class: inhibitors; actives 6.9% (n = 360,000);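 note: plate controls were vehicle for no effect and reference inhibitor for full effect; nearly all actives have a fitted effect of over 55% in size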
Target sequence (P08659 whole entry, looked up): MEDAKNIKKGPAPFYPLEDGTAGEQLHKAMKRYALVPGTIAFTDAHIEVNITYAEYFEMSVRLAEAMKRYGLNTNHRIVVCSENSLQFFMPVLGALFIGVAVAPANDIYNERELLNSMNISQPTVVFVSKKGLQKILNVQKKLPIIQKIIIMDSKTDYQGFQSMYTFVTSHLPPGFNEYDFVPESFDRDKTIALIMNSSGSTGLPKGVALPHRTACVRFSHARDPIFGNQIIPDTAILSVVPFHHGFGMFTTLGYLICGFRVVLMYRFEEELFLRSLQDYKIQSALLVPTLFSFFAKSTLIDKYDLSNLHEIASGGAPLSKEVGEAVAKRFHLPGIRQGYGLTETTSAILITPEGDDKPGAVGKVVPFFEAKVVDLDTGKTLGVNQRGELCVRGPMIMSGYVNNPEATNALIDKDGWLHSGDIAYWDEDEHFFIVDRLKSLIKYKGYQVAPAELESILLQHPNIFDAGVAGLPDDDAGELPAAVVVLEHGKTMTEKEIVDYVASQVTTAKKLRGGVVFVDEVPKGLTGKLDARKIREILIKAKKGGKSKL
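Purified P. pyralis luciferase (10nM final) with 10uM D-luciferin and 10uM ATP (Km levels) in 50mM Tris acetate pH 7.5, 10mM Mg acetate, 0.01% Tween-20, 0.05% BSA; qHTS 6-point titration, ~60 µM downward; luminescence read.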
ELG1 repair inh: blocks ELG1-dependent DNA repair in HEK293T cells. HEK293T ELG1-luciferase reporter, luminescence, 16 h; DNA damage induced by 5-fluorouridine. Potency, µM (titrated, usually from 46.1 µM), for inactives: at the top dose activity change, negative = inhibition, usual class: inhibitors. actives 2.3% (n = 330,000). AID 504467; note: % is set by controls: 0 for no effect and ±100 for the full control effect; nearly all actives have a fitted effect of over 55% in size
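HEK293T cells expressing luciferase-tagged ELG1 (2,000/well) received 5-Fluorouridine plus compound or DMSO for 16 hr at 37 °C. Luciferase was read by ONE-Glo luminescence after 30 min at room temperature.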
SMN2 splice up: SMN2 splice variant enhancement | actives 2.8% (n = 210,000) | Potency, µM (highest dose often 46.1 µM), inactives show at the highest dose activity change, positive = activation, hits mostly activators | HEK293 SMN2-luciferase splicing reporter, luminescence, 30-36 h | AID 1458; note: % of control where 0% means no effect; nearly all actives have a fitted effect of over 55% in size
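HEK293 cells carry an SMN2 minigene-luciferase reporter in which exon 7 inclusion puts luciferase in frame. Cells were seeded at 2000 cells/well, attached for 10-12 hours, then exposed to compounds for 30-36 hours at 37C before ONE-Glo luminescence.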
The depositor's hits bear a star; u = inconclusive; x = no result given; [ ] = remark or other dose. Calls come from the whole dose curve; as a rule, active = well fitted curve in the direction sought with a large enough effect; inconclusive = small, poorly fitted or top-dose-only effect, or another doubt; inactive = no such curve, though single readings can be large; an effect the other way counts as inactive or inconclusive. Potency is the fitted concentration of half-maximal effect.

SMILES	Rab9 prom act	NPC1 promoter act	ELG1 genotox	FLuc counter	ELG1 repair inh	SMN2 splice up
COc1ccccc1NC(=O)CSc1nnc(NC(=O)Nc2ccc(C)cc2)s1	x	x	x	2.13µM*	x	x
Cc1ccc(O)c(N=CC2=C(O)c3ccccc3C2=O)c1	u	u	u	6.75µM*	u	25.1%
CCCN(C(=O)c1cc2c(s1)-c1ccccc1SC2)c1ccccc1F	x	x	x	2.7%	x	-25.1%
CCOC(=O)c1c(NC(=O)c2cccnc2)sc(C)c1C	-1.6%	2.3%	0.0%	4.5%	-17.2%	-5.6%
COc1ccc(/C=N/NC(=O)c2nnn(-c3nonc3N)c2-c2cccs2)cc1OC	10.8%	-0.3%	-11.0%	19µM*	-1.8%	x
COc1ccccc1N1CCN(C(=O)c2cn(C)c3ccc(S(=O)(=O)N(C)C4CCCCC4)cc3c2=O)CC1	x	x	x	4.4%	x	6.1%
COc1ccc(C(=O)Nc2cc(C(C)C)c(O)c(S(=O)(=O)c3ccc(OC)cc3)c2C)cc1	x	x	x	u	x	15.8µM*
COCCNC(=O)/C(C#N)=C/c1ccc(C(=O)O)cc1	0.4%	-2.6%	-1.8%	3.5%	9.2%	-1.7%
COc1ccc(C(=O)Nc2cc(C)c(O)c(-c3nc4ccccc4s3)c2)cc1OC	x	x	x	0.675µM*	x	5.3%
Cc1cc(NC(=O)c2ccco2)ccc1-n1cnnn1	u	u	u	21.3µM*	u	6.9%
COc1cccc(Nc2cc(-c3ccccc3)nc(C)n2)c1	x	x	x	26.9µM*	x	x
COCC(C)N=C1NN=C(c2c[nH]c3ccccc23)CS1 (stereo unspecified)	u	18.7%	u	21.3µM*	u	x
COc1ccc(NC(=O)c2cc(-c3ccccn3)nc3ccccc23)cc1S(=O)(=O)N(C)C	-0.9%	0.3%	-6.2%	-14.7%	u	x
CS(=O)(=O)N(Cc1ccccc1)c1ccc(C(=O)Nc2ccc(Cl)cc2)cc1	x	x	x	2.6%	x	3.0%
CC(C)NC(=O)N1CC[C@@]2(CCCN(C(=O)c3cc(C(F)(F)F)cc(C(F)(F)F)c3)C2)C1	x	x	x	x	x	-1.9%
CC(=O)c1cccc(NC(=O)COc2ccccc2C(=O)c2cc(C#N)c(=O)n(C3CCCCC3)c2)c1	1.1%	-5.6%	-1.6%	-0.8%	10.3µM*	2.8%
CCOC(=O)Cc1csc(NC(=O)c2cccc(OC)c2)n1	0.4%	3.8%	3.5%	u	7.0%	-3.3%
Clc1cccc(N/N=C/c2ccc(N3CCOCC3)cc2)c1	u	u	15.4%	13.5µM*	u	u
CN(C(=O)CSc1nnc(COc2ccccc2)o1)c1ccccc1	x	x	x	-10.0%	x	x
Cc1nc(-c2ccc(C(=O)Nc3ccc(F)cc3)cc2)cs1	u	u	20.6µM*	0.757µM*	u	7.7%
O=C(Nc1cccc2nsnc12)c1ccc2c(c1)OCCO2	3.55µM*	u	u	10.7µM*	u	u
O=C(Nc1nc2ccccc2[nH]1)c1ccccc1O	0.891µM*	1.78µM*	u	2.69µM*	u	x
CN1CCN(CCc2ccc(Cl)c(Cl)c2)CC1	x	x	x	x	x	-6.5%
NNC(=O)c1[nH]c2ccc(Cl)cc2c1-c1ccccc1	-3.1%	0.7%	6.1%	-0.8%	16.4µM*	x
CC(C)c1nn2c(=O)cc(COC(=O)c3ccccc3NC(=O)C3CCCCC3)nc2s1	x	x	x	-8.3%	x	x
SMILES	Rab9 prom act	NPC1 promoter act	ELG1 genotox	FLuc counter	ELG1 repair inh	SMN2 splice up
c1ccc(-c2cccc(-c3ccccc3)n2)cc1	u	22.7%	5.5%	12µM*	u	x
COc1ccccc1C(=O)COC(=O)c1ccc(N(C)C)cc1	3.55µM*	3.16µM*	u	5.36µM*	u	22.4µM*
CCOC(=O)C(=CNc1cccc(C)c1C)C(=O)OCC	-3.4%	0.9%	1.5%	u	3.2%	7.1%
O=C(c1ccc2c3n(nc2c1)-c1ccccc1CO3)N1CCOCC1	1µM*	1.58µM*	u	4.78µM*	u	x
COc1ccccc1CNC(=O)CN1C(=O)CSc2ccc(S(=O)(=O)N(C)C)cc21	x	x	x	1.0%	x	x
CCOC(=O)c1cc(-c2ccc(C)cc2)n(CCC(=O)Nc2nc3c(C)cccc3s2)c1C	x	x	x	-6.5%	x	-15.3%
Cc1noc(N)c1C(=O)Nc1ccc(C(C)(C)C)cc1	3.16µM*	2.51µM*	u	3.38µM*	u	u
COc1ccccc1C(=O)Nc1ccccc1N1CCN(S(C)(=O)=O)CC1	-1.3%	-0.5%	-9.9%	2.0%	0.0%	u
CC(C)C(=O)Nc1ccc(NC(=O)c2cc3ccccc3o2)cc1	2.7%[1.84 µM]	22.4%	u	u	u	u
COc1ccc(C(=O)NCCn2cc(SCC(=O)Nc3ccc(F)cc3)c3ccccc32)cc1	x	x	x	u	x	-25.7%
CC(/C=C/c1ccc(N(C)C)cc1)=N\N=C1\NC(=O)CC(C(=O)Nc2ccccc2)S1 (stereo unspecified)	u	u	8.3%	2.39µM*	u	15.8µM*
O=C(O)c1ccc(-n2cccc2/C=N\NC(=O)c2cc3cc(Br)ccc3o2)cc1	-1.9%	-4.2%	-1.9%	15.1µM*	4.7%	x
O=C(N/N=C/c1cccc2ccccc12)c1cc2ccccc2o1	0.8%	-0.5%	-0.1%	u	-9.3%	x
COc1ccc(-c2nc3ccccc3c(=O)o2)cc1OC	16.5%	10.2%	9.8%	8.49µM*	-3.6%	6.8%
Cc1nc2ccc(NC(=O)c3cc(Cl)ccn3)cc2s1	0.501µM*	0.708µM*	1.3µM*	1.51µM*	u	x
Cc1ccc(Nc2c(-c3c[nH]c4ccccc34)nc3ccccn23)cc1	x	x	x	u	x	-115.7%
CCOC(=O)C(CC)Sc1ncnc2c1c(-c1ccccc1)cn2-c1ccc(OC)cc1 (stereo unspecified)	x	x	x	0.0%	x	-11.0%
COc1ccc2oc(=O)c(C(=O)NCC3CCCO3)cc2c1 (stereo unspecified)	-4.0%	-3.8%	u	u	u	14.4%
Cc1cc(OCC(=O)N[C@@H](CSCc2ccccc2)C(=O)O)c2c(C)c(C)c(=O)oc2c1	4.3%	0.3%	-0.4%	1.5%	-0.7%	x

Screening results (PubChem)
